Test systems include HCT-15 colon; HT29 colon; SNB-75 CNS; SNB-19 CNS; U251 CNS; PC-3 prostate; SK-MEL-5 melanoma; UACC-62 melanoma; SK-MEL-28 melanoma; SK-MEL-2 melanoma; EKVX NSCLC; SN12C renal; UO-31 renal; TK-10 renal; ACHN renal; CAKI-1 renal; A498 renal; CCRF-CEM leukemia; MOLT-4 leukemia.
What all share (assay): NCI-60 one-dose screen, 48 h (100 = growth as untreated, 0 = no growth, -100 = all killed)
Common to all, as to conditions: 10 µM

The panel holds about 83,000 compounds, 20% with a hit somewhere; the sample as a whole holds those more often.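 96-well plates, one dose, 48 hours. Percent growth reported; active if below 10.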 Values without a mark were called inactive. Calls of active or inactive are those of the source.

As to `COc1ccc2cc([C@H](C)C(=O)NCc3ccccc3)ccc2c1`, the growth is 29.1% with HCT-15 colon; 5.25% (active) in the experiment with HT29 colon; 6.97% (active) in the experiment on SNB-75 CNS; 31.7% with SNB-19 CNS; 25% in the experiment with U251 CNS; 49.5% in the experiment with PC-3 prostate. Further, the growth was 18.7% in the experiment on SK-MEL-5 melanoma; 22.1% with UACC-62 melanoma; 64.4% in the experiment on SK-MEL-28 melanoma; 31% in the experiment with SK-MEL-2 melanoma; 42.5% in the experiment with EKVX NSCLC; 33.5% in the experiment on SN12C renal. In addition, the growth with UO-31 renal was 46.3%; with TK-10 renal it was 65.7%; with ACHN renal it was 54.9%; with CAKI-1 renal, 34.7%; in the experiment on A498 renal it was 63.1%; with CCRF-CEM leukemia it was 31%. Moreover, the growth in the experiment on MOLT-4 leukemia is 47%.
As to `CCCn1c(=O)c2[nH]c(-c3ccc(OCc4nc5ccccc5[nH]4)cc3)nc2n(CCC)c1=O`, the growth with HCT-15 colon is 63.2%; in the experiment on HT29 colon, 61.2%; in the experiment with SNB-75 CNS, 34.9%; in the experiment with SNB-19 CNS, 37.1%; in the experiment on U251 CNS, 2.91% (active); with PC-3 prostate, 77.3%. Further, the growth in the experiment on SK-MEL-5 melanoma was 44.6%; in the experiment with UACC-62 melanoma it was 35.5%; in the experiment with SK-MEL-28 melanoma it was 102%; in the experiment on SK-MEL-2 melanoma, 81.6%; with EKVX NSCLC, 55.7%; with SN12C renal, 2.85% (active). Further, the growth in the experiment with UO-31 renal was 35.7%; in the experiment with TK-10 renal, 17.4%; in the experiment on ACHN renal, 32.4%; in the experiment on CAKI-1 renal, 39.1%; with A498 renal, -10.5% (active); with CCRF-CEM leukemia, 87.8%. For the same compound, the growth with MOLT-4 leukemia was 70.7%.
On to `CCCn1c(=O)c2[nH]c(-c3ccc(OCc4nc5ccc(C#N)cc5[nH]4)cc3)nc2n(CCC)c1=O`, for which the growth in the experiment on HCT-15 colon is 84.7%; in the experiment with HT29 colon, 88.5%; with SNB-75 CNS, 84.9%; in the experiment with SNB-19 CNS, 80.8%; in the experiment with U251 CNS, 70.6%; with PC-3 prostate, 55.4%. Besides, the growth was 83.4% with SK-MEL-5 melanoma; 49.2% in the experiment on UACC-62 melanoma; 96.8% in the experiment on SK-MEL-2 melanoma; 80.6% in the experiment with EKVX NSCLC; 76.5% in the experiment with SN12C renal; 67.8% in the experiment on UO-31 renal. Further, the growth in the experiment with TK-10 renal is 107%; in the experiment with ACHN renal, 70.4%; with CAKI-1 renal, 89.6%; in the experiment with A498 renal, 79.1%; in the experiment on CCRF-CEM leukemia, 83.6%; in the experiment on MOLT-4 leukemia, 75.6%.
As for `C#CCNC(=O)CCC(=O)OC[C@]12CC[C@@H](C(=C)C)[C@@H]1C1CC[C@@H]3[C@@]4(C)CCCNC(C)(C)[C@@H]4CC[C@@]3(C)[C@]1(C)CC2` (stereo not given in full), the growth in the experiment on HCT-15 colon is -64.9% (active); with HT29 colon, -68.1% (active); in the experiment on SNB-75 CNS it was 98.8%; in the experiment with SNB-19 CNS it was 34%; in the experiment with U251 CNS it was -74.2% (active); in the experiment with PC-3 prostate, -20.3% (active). In addition, the growth was -100% (active) with SK-MEL-5 melanoma; -42.8% (active) with UACC-62 melanoma; -98.5% (active) with SK-MEL-28 melanoma; -66.1% (active) with SK-MEL-2 melanoma; 19.2% in the experiment with SN12C renal; 33.5% in the experiment with UO-31 renal. For the same compound, the growth was 11.6% with TK-10 renal; 26.6% in the experiment on ACHN renal; 17.3% in the experiment on CAKI-1 renal; 68.5% in the experiment with A498 renal; -13.2% (active) with CCRF-CEM leukemia; -3.06% (active) in the experiment on MOLT-4 leukemia.
For the compound `C=C1CCC2C3(C)COC(c4c(F)cccc4F)OC3CCC2(C)C1CC(O)C1=CCOC1=O` (stereo not given), the growth with HCT-15 colon is 18.3%; in the experiment with HT29 colon it was 23%; in the experiment with SNB-75 CNS, 45.1%; in the experiment with SNB-19 CNS, 86.2%; in the experiment on U251 CNS, 69.1%; in the experiment on PC-3 prostate it was 41%. The growth with SK-MEL-5 melanoma is 68.2%; in the experiment on UACC-62 melanoma, 79.7%; in the experiment on SK-MEL-28 melanoma, 62.3%; with SK-MEL-2 melanoma it was 52.4%; in the experiment on EKVX NSCLC, 85.7%; in the experiment on SN12C renal, 34.9%. Further, the growth with UO-31 renal is 50%; in the experiment on TK-10 renal it was 105%; with ACHN renal, 3.02% (active); in the experiment with CAKI-1 renal it was 72.5%; in the experiment with A498 renal, 134%; in the experiment with CCRF-CEM leukemia, 17.7%. In addition, the growth in the experiment on MOLT-4 leukemia was 53.7%.
As for `COC(=O)C[C@](O)(CCCC(C)(C)O)C(=O)O[C@H]1C(OC)=C[C@@]23CCC(=O)N2CCc2cc4c(cc2[C@@H]13)OCO4`, the growth with HCT-15 colon was 97.8%; in the experiment on HT29 colon, 93.6%; in the experiment with SNB-75 CNS, 94.6%; in the experiment on SNB-19 CNS, 84.4%; with U251 CNS it was 114%; in the experiment with PC-3 prostate it was 89.5%. In addition, the growth in the experiment on SK-MEL-5 melanoma was 98.3%; in the experiment with UACC-62 melanoma it was 89.5%; in the experiment on SK-MEL-28 melanoma, 103%; with SK-MEL-2 melanoma, 110%; with EKVX NSCLC, 103%; in the experiment with SN12C renal, 115%. Moreover, the growth in the experiment on UO-31 renal was 65%; in the experiment with TK-10 renal it was 101%; with ACHN renal, 101%; in the experiment on CAKI-1 renal it was 94.3%; in the experiment with A498 renal, 76.6%; in the experiment on CCRF-CEM leukemia it was 101%. Moreover, the growth in the experiment with MOLT-4 leukemia was 73.4%.
Take `CCOc1ccc2ncc(C#Cc3cncc(C(=O)Nc4ccc(CN5CCN(C)CC5)c(C(F)(F)F)c4)c3)n2n1`: the growth is -86.1% (active) with HCT-15 colon; -51% (active) in the experiment on HT29 colon; -88.8% (active) in the experiment with SNB-75 CNS; -63.3% (active) in the experiment with SNB-19 CNS; -41.5% (active) in the experiment on U251 CNS; -34.9% (active) in the experiment on PC-3 prostate. The growth was -83.4% (active) in the experiment with SK-MEL-5 melanoma; -71.3% (active) in the experiment with UACC-62 melanoma; -83.1% (active) with SK-MEL-28 melanoma; -75.7% (active) in the experiment on SK-MEL-2 melanoma; -65.8% (active) in the experiment on EKVX NSCLC; -82.9% (active) in the experiment on SN12C renal. Besides, the growth with UO-31 renal is -65.8% (active); in the experiment with TK-10 renal it was -66.5% (active); in the experiment on ACHN renal, -87% (active); in the experiment on CAKI-1 renal it was 30.4%; with A498 renal, 15.9%; in the experiment on CCRF-CEM leukemia, 7.96% (active). The growth in the experiment on MOLT-4 leukemia was -8.54% (active).
Take `COc1ccc(NC(=O)Nc2ccc(OCC(=O)N=Nc3c(O)[nH]c4ccc([N+](=O)[O-])cc34)cc2)cc1`: the growth was 106% in the experiment with HCT-15 colon; 95.2% with HT29 colon; 72.4% in the experiment with SNB-75 CNS; 40.4% with SNB-19 CNS; 25% in the experiment on U251 CNS; 81.9% in the experiment on PC-3 prostate. Also, the growth in the experiment with SK-MEL-5 melanoma was 96%; with UACC-62 melanoma it was 104%; with SK-MEL-28 melanoma it was 115%; in the experiment on SK-MEL-2 melanoma, 89.4%; in the experiment on EKVX NSCLC it was 83.7%; in the experiment on SN12C renal, 72.5%. In addition, the growth in the experiment with UO-31 renal was 94.3%; with TK-10 renal it was 113%; in the experiment with ACHN renal, 102%; with CAKI-1 renal, 92.5%; in the experiment on A498 renal, 101%; in the experiment with CCRF-CEM leukemia it was 93.7%. Also, the growth in the experiment on MOLT-4 leukemia is 100%.

The values above are taken from PubChem BioAssay (NCI).
